This is a sample that favours compounds with a hit; in the whole collection about 2.9% have one here.
MITF TRPM1 inh: inhibitors of MITF-driven TRPM1 promoter in melanoma cells; 0.83% of 330,000 active; inhibition, % at 12.5 µM; AID 488899; SK-MEL-5 TRPM1 promoter luciferase, 24 h;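 active = mean inhibition across replicates of 60% or more, whatever share of single replicates reaches that level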
Wnt act: Wnt/beta-catenin pathway activation; Wnt/beta-catenin reporter cell assay, activator, plate reader; activation, % at 9.35 µM; 1.2% of 300,000 active; AID 743398; in the data active = activation above about 30%, passing the limit was not always enough;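 note: 0% = neutral control wells and 100% = positive control wells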
NSD2 inh: blocks human histone methyltransferase NSD2. 0.54% of 310,000 active. inhibition, % at 12.5 µM. NSD2 peptide methylation, AlphaScreen, 120 min. AID 743445; in the data active = inhibition above about 50%
PfHsp90 set2: reduces growth (ATP signal) of yeast expressing P. falciparum Hsp90; S. cerevisiae expressing PfHsp90, BacTiter-Glo ATP, 48 h; yeast lacking PDR1 and PDR3 efflux regulators; AID 504621; 0.32% of 310,000 active; inhibition, % at 9.4 µM;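 active = every replicate shows inhibition above about 80%, whatever the replicate mean, limit read from the data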;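 note: 0% = DMSO neutral controls and 100% = 20 µM radicicol positive controls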
MITF TRPM1 HTS: increases MITF-driven TRPM1 promoter luciferase signal; SK-MEL-5 TRPM1-promoter luciferase, 24 h; % of positive control, neutral wells = 0; AID 588334; activation, % at 12.5 µM; 0.75% of 300,000 active;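 active = mean activation of at least 80% with every replicate also reaching 80%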;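 note: 0% = neutral control wells and 100% = parthenolide positive control wells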
N-glyco inh: N-linked glycosylation inhibition; D54 ERlucT glycosylation luciferase reporter, 24 h; percent of 100 nM tunicamycin response; reporter increase, % at 12.5 µM; 0.23% of 360,000 active;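 active = mean luciferase reporter signal, scaled so untreated is 0 and the glycosylation-blocking control 100, at or above a set limit in every replicate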;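 note: luciferase carries N-glycosylation sites so blocking glycosylation raises the light; 0% = median of neutral control wells and 100% = median of 100 nM tunicamycin wells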
AlphaScreen art: interferes with AlphaScreen signal, flagging NSD2 false positives; shares compounds with NSD2 inh; AlphaScreen artifact counterscreen, preloaded methylated H4 peptide; AC35, µM (doses to about 10 µM), for inactives: at the top dose activity change, negative = signal loss; 9.4% of 1,500 active; call rule not given here
An asterisk follows results filed as active.

`Oc1ccccc1N=N/C(=N/Nc1ccccc1O)c1ccccc1` gave MITF TRPM1 inh -3, Wnt act 4, PfHsp90 set2 19, MITF TRPM1 HTS 1 and N-glyco inh 1.
COc1ccc(NC(=O)CSc2nnc(-c3cccnc3)o2)c(OC)c1 was read as MITF TRPM1 inh 0, Wnt act -2, NSD2 inh 1, MITF TRPM1 HTS 2 and N-glyco inh 1.
`N=C1C(c2nc(-c3ccc(F)cc3)cs2)=C(O)CN1Cc1ccc(Cl)cc1` gave MITF TRPM1 inh -10, NSD2 inh 128*, PfHsp90 set2 -33, MITF TRPM1 HTS 8, N-glyco inh 3 and AlphaScreen art 0%.
For COc1cn(-c2ccccc2)nc1C(=O)NCc1ccccc1 the results were MITF TRPM1 inh -3, Wnt act 0, NSD2 inh 79*, PfHsp90 set2 -3, MITF TRPM1 HTS 1, N-glyco inh 1 and AlphaScreen art -4%.
CN1CCN(C2CCN(Cc3ccc(O)c4ncccc34)CC2)CC1 was read as MITF TRPM1 inh 1, Wnt act -5, PfHsp90 set2 5, MITF TRPM1 HTS -2 and N-glyco inh 3.
For O=C(OCc1ccc(Cl)c(Cl)c1)c1cccnc1Cl the results were MITF TRPM1 inh -11, Wnt act 1, NSD2 inh 107*, PfHsp90 set2 -26, MITF TRPM1 HTS 13, N-glyco inh 0 and AlphaScreen art -6%.
Screening CCN(CC)CCCNc1ncnc2scc(-c3ccc(F)cc3)c12 returned MITF TRPM1 inh 5, Wnt act 1, NSD2 inh 63*, PfHsp90 set2 -6, MITF TRPM1 HTS -3, N-glyco inh 0 and AlphaScreen art -3%.
COc1ccc(C(=O)Nc2nc3ccccc3s2)cc1 was read as MITF TRPM1 inh 8, Wnt act 11, NSD2 inh -3, PfHsp90 set2 1 and N-glyco inh -19.
For CC1(C)Cc2cccc(OCC(=O)O)c2O1 the results were MITF TRPM1 inh 4, NSD2 inh 54*, PfHsp90 set2 0, MITF TRPM1 HTS 2, N-glyco inh 2 and AlphaScreen art -1%.
`CCOC(=O)C1CCCN(C(=O)COC(=O)c2cccs2)C1` (stereo unspecified) gave MITF TRPM1 inh -22, Wnt act -5, NSD2 inh -2, PfHsp90 set2 2, MITF TRPM1 HTS 23 and N-glyco inh 1.
`O=C(Nc1ccc2c(c1)OCCO2)Nc1ccc2c(c1)OCO2` gave MITF TRPM1 inh -17, Wnt act 11, NSD2 inh 0, PfHsp90 set2 -23, MITF TRPM1 HTS 25 and N-glyco inh -17.
O=C1c2ccccc2C(O)N1Cc1cccs1 (stereo unspecified) was read as MITF TRPM1 inh 0, Wnt act -1, NSD2 inh -2, PfHsp90 set2 11, MITF TRPM1 HTS 1 and N-glyco inh 3.
Screening C[C@@H](N)C(=O)Nc1ccc(Cl)cc1C(=O)c1ccc[nH]1 returned NSD2 inh -4.
Screening C[C@H]1CN(c2ccc(N3CCN(C(=O)OC(C)(C)C)C[C@@H]3C)cc2C#N)CCN1Cc1ccccc1 returned Wnt act -6.
Screening CC(C)(C)NC(=O)CN(C(=O)Cn1nnc(-c2ccc(Cl)cc2)n1)C1CCN(Cc2ccccc2)CC1 returned MITF TRPM1 inh -7, PfHsp90 set2 1, MITF TRPM1 HTS 4 and N-glyco inh -5.
For COc1ccc2c(c1)Cc1sc(NC(=O)c3ccccc3)nc1-2 the results were MITF TRPM1 inh -35, Wnt act 51*, NSD2 inh 128*, PfHsp90 set2 0, MITF TRPM1 HTS 33, N-glyco inh 1 and AlphaScreen art -5%.
For Cc1ccc(Cl)c(OCC(=O)OCC(=O)c2ccc[nH]2)c1 the results were MITF TRPM1 inh 8, Wnt act 4, NSD2 inh 1, PfHsp90 set2 -15, MITF TRPM1 HTS -5 and N-glyco inh 1.
O=C1CCN(Cc2ccccc2)N1 was read as MITF TRPM1 inh -9, Wnt act 0, NSD2 inh 86*, PfHsp90 set2 -24, MITF TRPM1 HTS 5, N-glyco inh 3 and AlphaScreen art 1%.
For Cc1[nH][nH]c(=O)c1C(c1ccc(-c2cccc(C(=O)O)c2)o1)c1c(C)[nH][nH]c1=O the results were MITF TRPM1 inh -12, Wnt act 2, NSD2 inh active, PfHsp90 set2 26, MITF TRPM1 HTS 10, N-glyco inh 4 and AlphaScreen art -2%.
Screening C#CCN(Cc1ccco1)C(=O)c1nnc2c3ccccc3n(S(=O)(=O)c3ccccc3)c2n1 returned Wnt act 0.
For Cc1ccc(C(=O)COC(=O)COc2ccccc2[N+](=O)[O-])s1 the results were Wnt act -5, NSD2 inh 1, PfHsp90 set2 -16 and N-glyco inh -2.
Screening COc1ccc(/C=N/Nc2cc(N3CCCC3)nc(N3CCCC3)n2)cc1 returned MITF TRPM1 inh -6, Wnt act 0, NSD2 inh 102*, PfHsp90 set2 5, MITF TRPM1 HTS 7, N-glyco inh -7 and AlphaScreen art -9%.
O=C(O)Cc1ccc(-n2cccc2)cc1 was read as MITF TRPM1 inh -11, Wnt act 1, NSD2 inh 117*, PfHsp90 set2 4, MITF TRPM1 HTS 13, N-glyco inh -1 and AlphaScreen art -4%.
Screening Cn1c(=O)c2c(-c3ccccc3)n(Cc3cccnc3)cc2n(C)c1=O returned MITF TRPM1 inh -3, Wnt act 1, NSD2 inh 53*, PfHsp90 set2 7, MITF TRPM1 HTS 3, N-glyco inh 2 and AlphaScreen art -4%.
O=[N+]([O-])c1ccc(Sc2cccc[n+]2[O-])c2nonc12 was read as MITF TRPM1 inh 100*, Wnt act -26, NSD2 inh 129*, PfHsp90 set2 97*, MITF TRPM1 HTS -99, N-glyco inh -24 and AlphaScreen art 7.8µM*.
`CCOC(=O)c1c(CCl)nc2ccccc2c1-c1ccccc1` gave MITF TRPM1 inh 12, Wnt act 2, NSD2 inh 5, PfHsp90 set2 -13, MITF TRPM1 HTS -12 and N-glyco inh -1.
CN1c2ccccc2N(C)C1(C)c1ccccc1 was read as MITF TRPM1 inh 17, NSD2 inh 54*, PfHsp90 set2 9, MITF TRPM1 HTS -20, N-glyco inh 1 and AlphaScreen art -17%.
